Measured values reported in PubChem BioAssay (NCI).
This is part of a sample that, as a whole, favours compounds with a hit. Of some 83,000 tested, about 20% had one in any assay.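 The test compound was applied at a single concentration to cells in 96-well plates for 48 hours, and percent growth was recorded.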

Tests used:
Assay in all cases: NCI-60 one-dose screen, 48 h (100 = growth as untreated, 0 = no growth, -100 = all killed)
Conditions in all cases: 10 µM unless noted; active means growth percent below 10; inactive means the rest
SR leukemia = tested on: SR leukemia
RPMI-8226 leukemia = tested on: RPMI-8226 leukemia
OVCAR-8 ovarian = tested on: OVCAR-8 ovarian
OVCAR-5 ovarian = tested on: OVCAR-5 ovarian
OVCAR-4 ovarian = tested on: OVCAR-4 ovarian
SK-OV-3 ovarian = tested on: SK-OV-3 ovarian
IGROV1 ovarian = tested on: IGROV1 ovarian
OVCAR-3 ovarian = tested on: OVCAR-3 ovarian
HS 578T breast = tested on: HS 578T breast
NCI/ADR-RES ovarian = tested on: NCI/ADR-RES ovarian
T-47D breast = tested on: T-47D breast
BT-549 breast = tested on: BT-549 breast
MDA-MB-435 melanoma = tested on: MDA-MB-435 melanoma
SW-620 colon = tested on: SW-620 colon
MCF7 breast = tested on: MCF7 breast
HCT-116 colon = tested on: HCT-116 colon
HCC-2998 colon = tested on: HCC-2998 colon
KM12 colon = tested on: KM12 colon

Measured: growth

O=S(=O)(Nc1cc(Sc2nc3ccccc3s2)c(O)c2ccccc12)c1ccc2ccccc2c1
inactive: SR leukemia 100% | RPMI-8226 leukemia 88.5% | OVCAR-8 ovarian 75.3% | OVCAR-5 ovarian 111% | OVCAR-4 ovarian 77.8% | SK-OV-3 ovarian 101% | IGROV1 ovarian 101% | OVCAR-3 ovarian 82.6% | HS 578T breast 101% | NCI/ADR-RES ovarian 86.1% | T-47D breast 79.5% | BT-549 breast 105% | MDA-MB-435 melanoma 95.4% | SW-620 colon 108% | MCF7 breast 81.7% | HCT-116 colon 90.6% | HCC-2998 colon 109% | KM12 colon 92.6%

CN(C)/C(N)=N/N=C(\c1ccccc1)c1ccccn1
inactive: SR leukemia 85.5% | RPMI-8226 leukemia 92.1% | OVCAR-8 ovarian 103% | OVCAR-5 ovarian 102% | OVCAR-4 ovarian 86.6% | SK-OV-3 ovarian 113% | IGROV1 ovarian 93.7% | OVCAR-3 ovarian 93.7% | HS 578T breast 97.8% | NCI/ADR-RES ovarian 98.3% | T-47D breast 110% | BT-549 breast 99.8% | SW-620 colon 104% | MCF7 breast 105% | HCT-116 colon 89.5% | HCC-2998 colon 94.3% | KM12 colon 99.1%

CSc1ccc(N2C(=N)C(=S)N(c3ccc(C)cc3)C2=O)cc1
inactive: SR leukemia 80.3% | RPMI-8226 leukemia 89% | OVCAR-8 ovarian 96.1% | OVCAR-5 ovarian 89% | OVCAR-4 ovarian 96.4% | SK-OV-3 ovarian 81.1% | IGROV1 ovarian 103% | OVCAR-3 ovarian 105% | HS 578T breast 96% | NCI/ADR-RES ovarian 106% | T-47D breast 83% | BT-549 breast 72.2% | MDA-MB-435 melanoma 102% | SW-620 colon 103% | MCF7 breast 85.4% | HCT-116 colon 93.7% | HCC-2998 colon 104% | KM12 colon 96.5%
